Experiments:
Experiment in all cases: DAPPL (digital affinity profiling via proximity ligation, sequencing); 10 mM Tris-HCl pH 7.5, 50 mM NaCl, 1 mM DTT, 4% glycerol, room temperature, 30 min; GST-TFs on glutathione beads, 16-mer random dsDNA library, 0.1% formaldehyde crosslink after washing; high values mean tight binding
Conditions in all cases: protein: recombinant; tags: N-terminal GST; dsDNA, one strand shown
ERF = target: T1, ERF (Homo sapiens, UniProt P50548 1-548)
T1 sequence: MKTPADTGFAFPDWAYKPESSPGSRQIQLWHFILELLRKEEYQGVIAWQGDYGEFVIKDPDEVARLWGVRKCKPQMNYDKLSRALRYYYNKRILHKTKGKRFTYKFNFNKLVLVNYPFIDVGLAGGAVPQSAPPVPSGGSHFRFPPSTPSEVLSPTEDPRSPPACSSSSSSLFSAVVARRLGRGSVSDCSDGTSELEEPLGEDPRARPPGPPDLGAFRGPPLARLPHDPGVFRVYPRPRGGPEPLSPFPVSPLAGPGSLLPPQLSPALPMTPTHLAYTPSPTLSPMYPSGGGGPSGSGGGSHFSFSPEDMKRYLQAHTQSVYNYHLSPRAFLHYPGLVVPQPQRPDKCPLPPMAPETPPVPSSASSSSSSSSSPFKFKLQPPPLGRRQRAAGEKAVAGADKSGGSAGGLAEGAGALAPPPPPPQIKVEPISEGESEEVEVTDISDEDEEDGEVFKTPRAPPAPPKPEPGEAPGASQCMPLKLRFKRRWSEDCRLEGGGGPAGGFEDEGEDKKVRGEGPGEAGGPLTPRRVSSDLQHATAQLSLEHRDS
Outline: (§1)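 Binding signal is given per hexamer as its read frequency for a factor divided by its frequency in the tag-only sample. GST-fused human transcription factors were expressed in yeast, captured on glutathione beads, barcoded with DNA and pooled with that sample, then incubated with 200 nmole of a 16-mer random double-stranded DNA library in Tris/NaCl/DTT/glycerol buffer for 30 min at room temperature. The pools were then washed, crosslinked, proximity-ligated, amplified by PCR and sequenced on an Illumina NextSeq500.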

ETV3L = target: T2, ETV3L (Homo sapiens, UniProt Q6ZN32 1-361)
T2 sequence: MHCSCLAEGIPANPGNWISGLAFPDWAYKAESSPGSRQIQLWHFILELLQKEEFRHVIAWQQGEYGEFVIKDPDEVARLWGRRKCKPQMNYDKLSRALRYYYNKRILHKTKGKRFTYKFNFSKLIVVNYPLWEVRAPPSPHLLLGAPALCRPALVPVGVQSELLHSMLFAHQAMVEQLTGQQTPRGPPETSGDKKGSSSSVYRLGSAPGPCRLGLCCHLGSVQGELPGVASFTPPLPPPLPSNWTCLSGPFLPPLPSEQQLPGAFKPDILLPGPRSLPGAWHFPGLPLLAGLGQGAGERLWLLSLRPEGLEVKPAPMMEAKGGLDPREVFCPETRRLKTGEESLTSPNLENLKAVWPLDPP
Outline: as §1

ETS2 = target: T3, ETS2 (Homo sapiens, UniProt P15036 1-469)
T3 sequence: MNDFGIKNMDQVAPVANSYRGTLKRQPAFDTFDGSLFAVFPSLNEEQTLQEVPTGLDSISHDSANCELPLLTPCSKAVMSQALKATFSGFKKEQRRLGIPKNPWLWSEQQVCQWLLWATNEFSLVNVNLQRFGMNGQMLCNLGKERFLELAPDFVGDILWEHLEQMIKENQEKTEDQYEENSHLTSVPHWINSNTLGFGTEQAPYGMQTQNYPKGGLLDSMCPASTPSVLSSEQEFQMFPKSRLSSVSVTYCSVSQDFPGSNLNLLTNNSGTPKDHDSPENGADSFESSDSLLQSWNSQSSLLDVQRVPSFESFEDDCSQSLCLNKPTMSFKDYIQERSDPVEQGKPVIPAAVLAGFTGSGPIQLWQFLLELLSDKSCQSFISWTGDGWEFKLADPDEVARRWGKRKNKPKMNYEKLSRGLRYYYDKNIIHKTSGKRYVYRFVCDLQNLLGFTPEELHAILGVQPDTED
Outline: as §1

SPDEF = target: T4, SPDEF (Homo sapiens, UniProt O95238 1-335)
T4 sequence: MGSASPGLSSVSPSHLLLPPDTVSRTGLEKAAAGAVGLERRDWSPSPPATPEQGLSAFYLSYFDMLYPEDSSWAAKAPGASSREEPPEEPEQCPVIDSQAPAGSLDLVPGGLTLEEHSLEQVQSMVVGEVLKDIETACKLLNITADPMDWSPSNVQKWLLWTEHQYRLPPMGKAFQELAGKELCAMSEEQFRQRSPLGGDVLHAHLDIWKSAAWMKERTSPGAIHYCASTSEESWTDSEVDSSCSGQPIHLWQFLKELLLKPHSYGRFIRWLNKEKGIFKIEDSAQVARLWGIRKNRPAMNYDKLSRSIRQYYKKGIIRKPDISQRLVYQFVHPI
Outline: as §1

ETV7 = target: T5, ETV7 (Homo sapiens, UniProt Q9Y603 1-341)
T5 sequence: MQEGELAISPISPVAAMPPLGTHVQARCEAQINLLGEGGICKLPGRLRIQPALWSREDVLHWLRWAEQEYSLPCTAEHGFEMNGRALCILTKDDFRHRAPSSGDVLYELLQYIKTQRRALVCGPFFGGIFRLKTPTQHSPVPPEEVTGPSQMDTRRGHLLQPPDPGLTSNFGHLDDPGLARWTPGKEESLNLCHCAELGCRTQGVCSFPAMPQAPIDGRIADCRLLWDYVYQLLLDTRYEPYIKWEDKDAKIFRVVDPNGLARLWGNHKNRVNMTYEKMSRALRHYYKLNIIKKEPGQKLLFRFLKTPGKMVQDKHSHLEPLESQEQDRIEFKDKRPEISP
Outline: as §1

ELF5 = target: T6, ELF5 (Homo sapiens, UniProt Q9UKW6-2 1-255)
T6 sequence: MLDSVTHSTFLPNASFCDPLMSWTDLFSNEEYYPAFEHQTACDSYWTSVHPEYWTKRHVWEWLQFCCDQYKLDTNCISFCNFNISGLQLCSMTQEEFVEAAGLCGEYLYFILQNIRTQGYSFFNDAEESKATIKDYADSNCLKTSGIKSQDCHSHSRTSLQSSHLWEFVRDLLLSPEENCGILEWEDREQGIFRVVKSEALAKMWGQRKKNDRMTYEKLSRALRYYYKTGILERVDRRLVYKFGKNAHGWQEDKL
Outline: as §1

ETV3 = target: T7, ETV3 (Homo sapiens, UniProt P41162-2 1-143)
T7 sequence: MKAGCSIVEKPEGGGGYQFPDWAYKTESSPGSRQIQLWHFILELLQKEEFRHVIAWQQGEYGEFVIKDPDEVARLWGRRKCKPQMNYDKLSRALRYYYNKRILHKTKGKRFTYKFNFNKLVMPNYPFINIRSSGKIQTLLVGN
Outline: as §1

ETV6 = ETV6 (Homo sapiens, UniProt P41212 1-452)
Outline: as §1

Sequence of ETV6 (P41212 whole entry): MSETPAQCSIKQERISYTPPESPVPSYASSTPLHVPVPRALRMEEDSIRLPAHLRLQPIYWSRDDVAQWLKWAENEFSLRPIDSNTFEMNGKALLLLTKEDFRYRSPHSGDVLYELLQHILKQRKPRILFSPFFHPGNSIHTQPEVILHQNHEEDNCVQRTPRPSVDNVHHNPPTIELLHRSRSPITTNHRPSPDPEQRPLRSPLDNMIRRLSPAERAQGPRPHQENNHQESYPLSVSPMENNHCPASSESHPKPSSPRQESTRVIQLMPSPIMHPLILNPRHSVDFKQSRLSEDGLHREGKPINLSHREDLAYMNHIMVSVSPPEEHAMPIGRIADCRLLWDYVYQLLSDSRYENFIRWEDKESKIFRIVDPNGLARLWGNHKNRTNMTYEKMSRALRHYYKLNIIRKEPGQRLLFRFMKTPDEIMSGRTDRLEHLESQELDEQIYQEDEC

Sequence	binding signal (ERF)	binding signal (ETV3L)	binding signal (ETS2)	binding signal (SPDEF)	binding signal (ETV7)	binding signal (ELF5)	binding signal (ETV3)	binding signal (ETV6)
CTTGCC	1.33 fold enrichment (6-mer frequency, TF over GST control)	1.31 fold enrichment (6-mer frequency, TF over GST control)	1.3 fold enrichment (6-mer frequency, TF over GST control)	1.44 fold enrichment (6-mer frequency, TF over GST control)	1.54 fold enrichment (6-mer frequency, TF over GST control)	1.29 fold enrichment (6-mer frequency, TF over GST control)	1.33 fold enrichment (6-mer frequency, TF over GST control)	1.08 fold enrichment (6-mer frequency, TF over GST control)
CTATGG	1.11 fold enrichment (6-mer frequency, TF over GST control)	1.16 fold enrichment (6-mer frequency, TF over GST control)	1.16 fold enrichment (6-mer frequency, TF over GST control)	1.29 fold enrichment (6-mer frequency, TF over GST control)	1.39 fold enrichment (6-mer frequency, TF over GST control)	1.09 fold enrichment (6-mer frequency, TF over GST control)	1.29 fold enrichment (6-mer frequency, TF over GST control)	1.09 fold enrichment (6-mer frequency, TF over GST control)
ATTAAA	1.3 fold enrichment (6-mer frequency, TF over GST control)	1.24 fold enrichment (6-mer frequency, TF over GST control)	1.12 fold enrichment (6-mer frequency, TF over GST control)	1.14 fold enrichment (6-mer frequency, TF over GST control)	1.1 fold enrichment (6-mer frequency, TF over GST control)	1.12 fold enrichment (6-mer frequency, TF over GST control)	1.12 fold enrichment (6-mer frequency, TF over GST control)	1.18 fold enrichment (6-mer frequency, TF over GST control)
TCGTTT	1.07 fold enrichment (6-mer frequency, TF over GST control)	1.15 fold enrichment (6-mer frequency, TF over GST control)	1.28 fold enrichment (6-mer frequency, TF over GST control)	1.12 fold enrichment (6-mer frequency, TF over GST control)	1.31 fold enrichment (6-mer frequency, TF over GST control)	1.27 fold enrichment (6-mer frequency, TF over GST control)	1.25 fold enrichment (6-mer frequency, TF over GST control)	1.15 fold enrichment (6-mer frequency, TF over GST control)
TTGTCT	1.16 fold enrichment (6-mer frequency, TF over GST control)	1.18 fold enrichment (6-mer frequency, TF over GST control)	1.22 fold enrichment (6-mer frequency, TF over GST control)	1.22 fold enrichment (6-mer frequency, TF over GST control)	1.33 fold enrichment (6-mer frequency, TF over GST control)	1.26 fold enrichment (6-mer frequency, TF over GST control)	1.23 fold enrichment (6-mer frequency, TF over GST control)	1.13 fold enrichment (6-mer frequency, TF over GST control)
ATGCGC	1.24 fold enrichment (6-mer frequency, TF over GST control)	1.22 fold enrichment (6-mer frequency, TF over GST control)	1.19 fold enrichment (6-mer frequency, TF over GST control)	1.1 fold enrichment (6-mer frequency, TF over GST control)	1.22 fold enrichment (6-mer frequency, TF over GST control)	1.14 fold enrichment (6-mer frequency, TF over GST control)	1.17 fold enrichment (6-mer frequency, TF over GST control)	1.22 fold enrichment (6-mer frequency, TF over GST control)
ATACCC	1.14 fold enrichment (6-mer frequency, TF over GST control)	1.18 fold enrichment (6-mer frequency, TF over GST control)	1.24 fold enrichment (6-mer frequency, TF over GST control)	1.27 fold enrichment (6-mer frequency, TF over GST control)	1.18 fold enrichment (6-mer frequency, TF over GST control)	1.18 fold enrichment (6-mer frequency, TF over GST control)	1.18 fold enrichment (6-mer frequency, TF over GST control)	1.09 fold enrichment (6-mer frequency, TF over GST control)
CCAATT	1.23 fold enrichment (6-mer frequency, TF over GST control)	1.24 fold enrichment (6-mer frequency, TF over GST control)	1.25 fold enrichment (6-mer frequency, TF over GST control)	1.19 fold enrichment (6-mer frequency, TF over GST control)	1.21 fold enrichment (6-mer frequency, TF over GST control)	1.14 fold enrichment (6-mer frequency, TF over GST control)	1.23 fold enrichment (6-mer frequency, TF over GST control)	1.24 fold enrichment (6-mer frequency, TF over GST control)
ATCCTT	1.56 fold enrichment (6-mer frequency, TF over GST control)	1.58 fold enrichment (6-mer frequency, TF over GST control)	1.47 fold enrichment (6-mer frequency, TF over GST control)	2.13 fold enrichment (6-mer frequency, TF over GST control)	1.49 fold enrichment (6-mer frequency, TF over GST control)	2.26 fold enrichment (6-mer frequency, TF over GST control)	1.84 fold enrichment (6-mer frequency, TF over GST control)	1.68 fold enrichment (6-mer frequency, TF over GST control)

Source: PMC7862700, “An all-to-all approach to the identification of sequence-specific readers for epigenetic DNA modifications on cytosine”
